High-throughput results from PubChem.
NPR1 activator: GC-A (human) enzyme activation; 0.14% of 370,000 active; HEK293 GC-A cells, cGMP TR-FRET, EC30 ANP; 0% at EC30 ANP, 100% saturating ANP; activation, % at 10 µM; in the data active means activation above about 40%
A3A deaminase: human APOBEC3A DNA deaminase inhibition; P31941; recombinant A3A, FAM/TAMRA ssDNA deamination fluorescence; inhibition, % at 20 µM; 0.41% of 330,000 active; AID 493011;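 active means at least 40% inhibition at 20 µM here, with at most 30% in a related deaminase screen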;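 further: plate controls were A3A with DMSO for no effect and wells lacking A3A enzyme for full effect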
Target sequence (P31941 whole entry, looked up): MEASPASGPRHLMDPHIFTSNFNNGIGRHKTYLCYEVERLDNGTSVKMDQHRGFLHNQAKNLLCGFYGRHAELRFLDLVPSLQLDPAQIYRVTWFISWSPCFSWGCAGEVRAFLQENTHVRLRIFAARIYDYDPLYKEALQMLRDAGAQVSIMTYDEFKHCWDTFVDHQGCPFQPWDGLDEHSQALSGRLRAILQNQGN
FAS-TE inh: inhibitors of human fatty acid synthase thioesterase domain; P49327; recombinant FAS-TE, OMFH fluorogenic substrate, fluorescence endpoint; inhibition, % at 15 µM; 0.67% of 360,000 active;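 active means compounds whose normalised, plate-corrected inhibition of enzyme fluorescence in the single-dose primary screen is 50% or more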;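 further: 0% = DMSO with enzyme and 100% = substrate without enzyme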
NPR2 activator: GC-B (human) receptor activation; P20594; HEK293-GC-B cells, CNP EC30, cGMP TR-FRET; 0% at EC30 CNP, 100% saturating CNP; activation, % at 10 µM; 0.11% of 370,000 active; AID 1920062;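 active means activation at 10 µM reaching about 35% in either raw or pattern-adjusted values, limit read from the data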
APOBEC3G inh: APOBEC3G (human) deaminase inhibition | Q9HC16 | recombinant A3G, ssDNA deamination FAM/TAMRA fluorescence | inhibition, % at 20 µM | 0.28% of 330,000 active | AID 493012;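 active means inhibition of at least 40% at 20 µM, with no more than 30% in the related APOBEC3A deaminase screen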;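 further: plate controls were DMSO wells with A3G for no effect and wells lacking A3G enzyme for full effect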
Target sequence (Q9HC16 whole entry, looked up): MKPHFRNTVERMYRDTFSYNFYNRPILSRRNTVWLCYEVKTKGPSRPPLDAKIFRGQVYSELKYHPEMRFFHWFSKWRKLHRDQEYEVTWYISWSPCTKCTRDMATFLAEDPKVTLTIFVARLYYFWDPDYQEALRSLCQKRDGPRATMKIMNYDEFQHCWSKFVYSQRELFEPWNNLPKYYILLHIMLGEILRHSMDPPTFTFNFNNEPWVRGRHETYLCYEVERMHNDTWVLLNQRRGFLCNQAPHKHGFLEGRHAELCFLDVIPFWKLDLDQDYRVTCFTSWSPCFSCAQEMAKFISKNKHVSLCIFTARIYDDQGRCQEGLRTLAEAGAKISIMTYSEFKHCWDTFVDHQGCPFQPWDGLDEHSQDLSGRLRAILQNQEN
FAS-TE inh conf: FAS thioesterase (human) inhibition, confirmation | recombinant FAS-TE, OMFH fluorogenic substrate, fluorescence | 45% of 2,300 active | shares compounds with FAS-TE inh | AID 624325 | inhibition, % at 15 µM;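 active means compounds inhibiting the enzyme by at least 50% at 15 µM in any one of the replicates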;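 further: 0% = enzyme with DMSO only and 100% = wells lacking enzyme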
Numbers without * were called inactive; · = not tested or not shown. This is a sample that favours compounds with a hit; in the whole collection about 1.4% have one here.

SMILES	NPR1 activator	A3A deaminase	FAS-TE inh	NPR2 activator	APOBEC3G inh	FAS-TE inh conf
COc1ccccc1NCc1nc2ccccc2n1C	-1	·	·	-6	·	·
COc1ccc(CNC(=O)O[C@H]2CC[C@@]34CCCN3C(=O)CCC[C@H]4C2)cc1	2	·	·	1	·	·
Cc1ccccc1NC1=C(Cl)C(=O)OC1OC(=O)c1ccco1 (stereo not drawn)	2	-2	74*	1	-3	87*
O=C(CCn1c(=O)c2ccccc2n(Cc2cccc([N+](=O)[O-])c2)c1=O)N1CCc2ccccc2C1	2	0	87*	2	-3	47*
O=C(N/N=C/c1coc2ccc(Cl)cc2c1=O)c1cc(O)cc(O)c1	1	0	67*	6	-2	41
NS(=O)(=O)c1ccc(NC(=O)CSc2nnc(-c3cccs3)o2)cc1	-18	·	·	-12	·	·
COc1ccccc1NNC(=O)C(O)(c1ccccc1OC)c1ccccc1OC	0	-2	-8	2	-7	·
CCn1c(SCC(=O)Nc2oc(-c3ccccc3)c(-c3ccccc3)c2C#N)nnc1-c1cc(OC)cc(OC)c1	-3	-2	54*	2	-6	3
C[C@@H]1CCCCO[C@H](CN(C)S(=O)(=O)c2ccc(F)cc2)[C@@H](C)CN([C@H](C)CO)C(=O)c2cc(NC(=O)Nc3ccc(C(F)(F)F)cc3)ccc2O1	-2	·	74*	1	·	8
CC(C)C[C@H]1COc2cccc(F)c2S(=O)(=O)N1Cc1cn(CCC2OCCO2)nn1	3	·	·	10	·	·
CCCCN1CCS(=O)(=O)N(Cc2cn(Cc3ccc(C)cc3)nn2)C(C(=O)OC)C1 (stereo not drawn)	5	·	·	-6	·	·
O=[N+]([O-])c1ccccc1S(=O)(=O)Nc1cccc(-c2ccc(N3CCCC3)nn2)c1	-1	1	30	-1	3	·
Cn1cc([N+](=O)[O-])c(C(=O)Nc2ccc(C(=O)N3CCCCC3)cc2)n1	2	2	-8	0	1	·
Cc1ccccc1CNC(=O)C1C2C=CC3(CN(Cc4ccccc4)C(=O)C13)O2 (stereo not drawn)	1	·	·	1	·	·
O=S(=O)(c1ccc(-c2csc(-c3cccnc3)n2)cc1)N1CCCC1	-4	-1	81*	1	-4	86*
Nc1[nH]c2cc(C(F)(F)F)ccc2c1C(=O)N1CCN(CCc2ccccc2)CC1	3	·	·	2	·	·
O=C(O)COc1ccccc1C(Nc1ccccn1)c1cc(Cl)c2cccnc2c1O (stereo not drawn)	3	4	54*	0	-7	51*
CCOC(=O)c1sc(N2C(=O)C(O)=C(C(=O)c3ccco3)C2c2ccc(C)o2)nc1C (stereo not drawn)	-1	8	-2	-3	4	·
C=CCOc1c(Br)cc(/C=N/Nc2ccc(C(=O)O)cc2)cc1OCC	-1	-2	54*	-3	-9	72*
COc1ccc(C2(CNC(=O)c3cccc([N+](=O)[O-])c3)CCCCC2)cc1OC	-5	-3	51*	-7	-1	70*
Cc1cc2c(c(=O)o1)[C@@]1(C(=O)N(C)c3cccc(Br)c31)C1=C(CCCC1=O)O2	-8	·	·	-2	·	·
CCOC1=C2[C@H](c3cccc(Cl)c3)N(S(=O)(=O)c3ccc(C)cc3)C[C@H]2n2c(=O)n(-c3ccccc3)c(=O)n2C1	6	·	70*	0	·	21
COc1ccc(NC(=O)CC2Sc3ncnn3C2=O)cc1 (stereo not drawn)	2	5	-5	0	26	·
CCOC(=O)c1c(NC(=O)CSc2nnc(-c3ccccc3)n2CC)sc(C(C)=O)c1C	-15	2	51*	-12	0	17
Cc1ccc(NC(=O)C2(c3ccc([N+](=O)[O-])cc3)CCCC2)cc1	-7	-1	60*	-1	-4	51*
SMILES	NPR1 activator	A3A deaminase	FAS-TE inh	NPR2 activator	APOBEC3G inh	FAS-TE inh conf
Cc1noc(C)c1NC(=O)Nc1ccc2c(c1)C(=O)N([C@@H](C)CO)C[C@@H](C)[C@H](CN(C)S(=O)(=O)c1ccc(F)cc1)OCCCC[C@H](C)O2	-1	·	·	4	·	·
COc1ccc(NC(=S)N2C3CCC2CC(NC(=O)NC24CC5CC(CC(C5)C2)C4)C3)c(OC)c1 (stereo not drawn)	-1	-7	3	-7	-3	·
CC(C)NC(=S)NNc1ncnc2sc3c(c12)CC(C)(C)OC3	33	-9	21	38*	0	·
Cc1ccc(S(=O)(=O)N(C)C[C@@H]2OCc3ccccc3-c3c(n(C)c4ccccc34)C(=O)N([C@H](C)CO)C[C@@H]2C)cc1	-6	·	29	6	·	·
Cc1cccc(C)c1NC(=O)c1nc(S(=O)(=O)Cc2ccccc2)ncc1Cl	-1	-4	26	1	-3	·
O=C(OCc1cn(Cc2cccc(F)c2)nn1)N1CCOCC1	1	·	·	9	·	·
CN(CCCOC(=O)c1occ2ccccc12)C1CN(Cc2cn(Cc3ccccc3Cl)nn2)S(=O)(=O)C1 (stereo not drawn)	-5	·	·	-1	·	·
Cc1ccc(C(=O)N/C(=C\c2ccc([N+](=O)[O-])cc2)C(=O)NCCc2ccccc2)cc1	0	1	34	-2	-2	·
CC1CCN(S(=O)(=O)c2ccc3c(c2)c(=O)c(C(=O)NCc2ccco2)cn3C)CC1	0	0	71*	-5	-8	80*
O=S(=O)(c1ccc(SCc2ccc(Cl)cc2)nc1)N1CCCC1	3	-1	54*	0	-10	38
O=C(COc1cccc(Cl)c1)Nc1nc(-c2ccc(S(=O)(=O)N3CCOCC3)cc2)cs1	-1	·	66*	7	·	23*
C/C(=C\c1ccc(C(=O)O)cc1)c1ccc2c(c1)C(C)(C)CCC2(C)C	-6	0	73*	-11	0	34
CCN(CC)c1cc2nonc2c2nonc12	-3	-8	51*	-2	-10	45*
O=C(COC(=O)c1cc([N+](=O)[O-])ccc1N1CCOCC1)NCCc1ccccc1	-2	4	78*	0	3	66*
COc1cccc(-n2c(CN3CCN(c4ccccn4)CC3)nc3ccc([N+](=O)[O-])cc3c2=O)c1	-4	-1	81*	-3	-7	81*
Cc1cc(C)c(C#N)c(N2CCN(Cc3ccc4c(c3)OCO4)CC2)n1	0	5	61*	-2	-5	26
Cn1c(SCc2ccc(C(C)(C)C)cc2)nnc1-c1ccco1	-1	·	·	10	·	·
